Results on 13 molecules are retold here after PubChem BioAssay (NCATS).

Records with an inconclusive call do not appear. Calls of active or inactive are those of the source. Calls come from the whole dose curve; as a rule, active = well fitted inhibition curve with a large enough effect; inconclusive = small, poorly fitted or top-dose-only effect; inactive = flat fitted curve, though single readings scatter.

Holding throughout (experiment): qHTS profiling for inhibitors of Plasmodium falciparum proliferation (AID 504749); note: nearly all actives have a fitted effect of over 60% in size
What all share (settings): P. falciparum in erythrocytes, SYBR Green DNA, 72 h; series mostly up to 28.7 µM
(qHTS replaces the single test concentration by a dilution series.)

One assay concerns CP335. The essentials: (§1)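 Readout was DNA-dye fluorescence from lysed cultures, ex 485/em 535 nm. Parasitized red cells had grown 72 h with compound; data scaled between 0.29 uM artemisinin and DMSO wells and corrected using vehicle-only plates.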
The next assay relates to DFO2036. The essentials:
as §1

The subject of another assay is DIV14. In short, it runs like this: as §1
The test system of another assay is DIV17. The essentials:
as §1

The subject of a further assay is DIV30. In short, it runs like this: as §1
For the next assay, the system named is Dd2. In short, it runs like this: as §1
The test system of the next assay is ECU. The essentials: as §1
The next assay concerns FAB9. In short, it runs like this: as §1
For another assay, the system named is GB4. The essentials: as §1
Another assay concerns HB3. In short, it runs like this: as §1
The test system of the next assay is ICS. The essentials:
as §1

In a further assay the test system is JCK. In short, it runs like this: as §1
Another assay deals with N140. In short, it runs like this:
as §1

Another assay concerns P93_24. In short, it runs like this:
as §1

Another assay has as its system P94_40. The essentials:
as §1

Another assay concerns PAD. The essentials:
as §1

The subject of another assay is PC15. In short, it runs like this:
as §1

A further assay concerns PC26. In short, it runs like this: as §1
Another assay concerns PC49. The essentials:
as §1

For another assay, the system named is SC27B. In short, it runs like this: as §1
Potency is the fitted concentration of half-maximal effect.

In the case of `CS(=O)(=O)CCNCc1ccc(-c2ccc3ncnc(Nc4ccc(OCc5cccc(F)c5)c(Cl)c4)c3c2)o1`, the Potency entry with CP335, in the assay on DFO2036, with DIV14, in the assay on DIV17, with DIV30 and in the assay with Dd2 was “inactive” throughout. Moreover, the Potency result in the assay with ECU, in the assay with FAB9, with GB4, in the assay on HB3, with ICS and in the assay with JCK was “inactive” throughout. For the same molecule, the Potency entry in the assay with N140, in the assay on P93_24, in the assay on P94_40, with PAD, in the assay with PC15 and with PC26 was “inactive” each time. Moreover, the Potency entry in the assay on PC49 and in the assay with SC27B was “inactive” throughout.
Take `CN1CCN2c3ccccc3Cc3ccccc3C2C1` (configuration not stated): the Potency result in the assay on CP335, with DFO2036, in the assay on DIV14, in the assay on DIV17, with DIV30 and with Dd2 was “inactive” each time. Besides, the Potency entry with ECU, in the assay with FAB9, in the assay with GB4, in the assay with HB3, with ICS and in the assay on JCK was “inactive” in each case. For the same molecule, the Potency result with N140, in the assay with P93_24, in the assay with P94_40, in the assay with PAD, in the assay on PC15 and in the assay with PC26 was “inactive” in each case. Besides, the Potency entry in the assay on PC49 and in the assay with SC27B was “inactive” each time.
With `Cc1cc(C(C)(C)C)c(O)c(C)c1CC1=NCCN1`, the Potency result in the assay on CP335, in the assay on DFO2036, in the assay with DIV14, in the assay on DIV17, in the assay with DIV30 and in the assay on Dd2 was “inactive” throughout. The Potency entry in the assay with ECU, with FAB9, in the assay with GB4, in the assay on HB3, in the assay on ICS and with JCK was “inactive” each time. Moreover, the Potency result with N140, with P93_24, with P94_40, in the assay with PAD, in the assay on PC15 and in the assay on PC26 was “inactive” in each case. Moreover, the Potency result with PC49 and in the assay with SC27B was “inactive” in each case.
With `OCCN1CCN(CCCN2c3ccccc3Sc3ccc(C(F)(F)F)cc32)CC1`, the Potency was 4.26 µM (active) in the assay on CP335; 7.08 µM (active) in the assay with DFO2036; 6.75 µM (active) in the assay with DIV14; 6.01 µM (active) in the assay on DIV17; 8.49 µM (active) in the assay with DIV30; 11.2 µM (active) with Dd2. Moreover, the Potency was 6.31 µM (active) in the assay with ECU; 6.01 µM (active) in the assay on GB4; 11.2 µM (active) with HB3; 1.58 µM (active) in the assay with ICS; 7.08 µM (active) with N140; 6.31 µM (active) with P93_24. For the same molecule, the Potency in the assay with P94_40 was 11.2 µM (active); with PAD it was 7.94 µM (active); in the assay with PC15 it was 11.2 µM (active); with PC26 it was 6.75 µM (active); with SC27B, 8.91 µM (active).
`Cc1cn([C@H]2C=C[C@@H](CO)O2)c(=O)[nH]c1=O`: the Potency result with CP335, in the assay on DFO2036, with DIV14, with DIV17, in the assay on DIV30 and with Dd2 was “inactive” in each case. Besides, the Potency entry with ECU, in the assay on FAB9, with GB4, in the assay with HB3, in the assay with ICS and in the assay on JCK was “inactive” throughout. Further, the Potency result in the assay on N140, in the assay with P93_24, in the assay on P94_40, in the assay with PAD, in the assay on PC15 and in the assay on PC26 was “inactive” in each case. The Potency result in the assay with PC49 and in the assay with SC27B was “inactive” each time.
Consider `CC(C)C(=O)Nc1ccc([N+](=O)[O-])c(C(F)(F)F)c1`, for which the Potency entry in the assay with CP335, in the assay on DFO2036, with DIV14, in the assay on DIV17, in the assay with DIV30 and in the assay with Dd2 was “inactive” throughout. For the same molecule, the Potency entry with ECU, in the assay with FAB9, in the assay with GB4, with HB3, in the assay with ICS and with JCK was “inactive” in each case. Moreover, the Potency entry in the assay with N140, in the assay on P93_24, with P94_40, with PAD, in the assay with PC15 and with PC26 was “inactive” throughout. Besides, the Potency result in the assay with PC49 and in the assay on SC27B was “inactive” throughout.
Take `O=C1N(c2ccccc2)c2ccccc2C1(Cc1ccncc1)Cc1ccncc1`: the Potency result in the assay with CP335, in the assay with DFO2036, with DIV14, in the assay with DIV17, with DIV30 and in the assay on Dd2 was “inactive” each time. Moreover, the Potency entry with ECU, with FAB9, in the assay on GB4, in the assay on HB3, in the assay on JCK and in the assay with N140 was “inactive” in each case. Moreover, the Potency result in the assay on P93_24, in the assay on P94_40, in the assay with PAD, in the assay with PC15, with PC26 and in the assay with PC49 was “inactive” in each case. The Potency result with SC27B was “inactive”.
Take `CCOC(=O)c1ncn2c1CN(C)C(=O)c1cc(F)ccc1-2`: the Potency entry with CP335, in the assay on DFO2036, in the assay on DIV14, with DIV17, with DIV30 and in the assay on Dd2 was “inactive” throughout. The Potency entry in the assay with ECU, in the assay with FAB9, with GB4, in the assay with HB3, in the assay on ICS and in the assay with JCK was “inactive” throughout. Also, the Potency entry with N140, in the assay on P93_24, in the assay with P94_40, with PAD, in the assay with PC15 and in the assay with PC26 was “inactive” in each case. Also, the Potency result in the assay with PC49 and in the assay on SC27B was “inactive” in each case.
Consider `NS(=O)(=O)c1cc2c(cc1Cl)NCNS2(=O)=O`, for which the Potency entry in the assay with CP335, in the assay on DFO2036, in the assay with DIV14, with DIV17, in the assay on DIV30 and in the assay with Dd2 was “inactive” each time. For the same molecule, the Potency result in the assay on ECU, with FAB9, with GB4, with HB3, with ICS and in the assay with JCK was “inactive” each time. Besides, the Potency entry in the assay with N140, with P93_24, with P94_40, in the assay with PAD, in the assay on PC15 and in the assay on PC26 was “inactive” throughout. The Potency entry in the assay on PC49 and in the assay with SC27B was “inactive” each time.
Consider `CC(C)(C)C(=O)Oc1ccc(S(=O)(=O)Nc2ccccc2C(=O)NCC(=O)O)cc1`, for which the Potency result with CP335, in the assay on DFO2036, with DIV14, in the assay on DIV17, in the assay on DIV30 and with Dd2 was “inactive” throughout. In addition, the Potency entry in the assay on FAB9, in the assay on GB4, with HB3, in the assay with ICS, in the assay on JCK and with N140 was “inactive” each time. Moreover, the Potency result in the assay with P93_24, with P94_40, with PAD, in the assay on PC15, with PC26 and in the assay with PC49 was “inactive” throughout. Also, the Potency entry in the assay on SC27B was “inactive”.
As for `O=c1c(-c2ccc(O)cc2)coc2cc(O)cc(O)c12`, the Potency result in the assay on CP335, in the assay with DFO2036, in the assay on DIV14, with DIV17, in the assay on DIV30 and with Dd2 was “inactive” throughout. Moreover, the Potency entry in the assay with ECU, in the assay on FAB9, with GB4, in the assay on HB3, in the assay with ICS and in the assay on JCK was “inactive” throughout. Also, the Potency entry in the assay with N140, with P93_24, with P94_40, in the assay with PAD, with PC15 and in the assay with PC49 was “inactive” each time. The Potency entry in the assay with SC27B was “inactive”.
For the molecule `Nc1nc2c(ncn2COC(CO)CO)c(=O)[nH]1`, the Potency entry with CP335, in the assay with DFO2036, in the assay on DIV14, in the assay with DIV17, with DIV30 and in the assay on Dd2 was “inactive” throughout. Also, the Potency entry in the assay with ECU, in the assay on FAB9, in the assay on GB4, in the assay on HB3, in the assay on ICS and with JCK was “inactive” each time. Also, the Potency entry in the assay with N140, in the assay on P93_24, in the assay on P94_40, with PAD, with PC15 and in the assay with PC26 was “inactive” in each case. Further, the Potency entry with PC49 and in the assay on SC27B was “inactive” throughout.
As for `NCCc1cnc[nH]1`, the Potency entry with CP335, in the assay with DFO2036, in the assay on DIV14, with DIV17, with DIV30 and with Dd2 was “inactive” each time. In addition, the Potency result in the assay on ECU, in the assay on FAB9, in the assay with GB4, in the assay on HB3, in the assay on ICS and in the assay on JCK was “inactive” in each case. The Potency entry in the assay with N140, in the assay with P93_24, with P94_40, with PC15, in the assay with PC26 and in the assay on SC27B was “inactive” throughout.
